Assay outcomes (PubChem BioAssay)
In the library only some 6.2% were active in any assay of this set; here they are far more common.
LASV entry inh = inhibitors of Lassa virus binding or cell entry; Lassa virus pseudotype entry inhibition, cell reporter; Potency, µM (highest dose often 37.9 µM), inactives show at the highest dose activity change, negative = inhibition, hits mostly inhibitors; hit rate 1.2% among 300,000; AID 540256; calls by dose curve; tested in HEK293 cells; note: potency is the fitted concentration of half-maximal effect; nearly all actives have a fitted effect of over 50% in size
MARV entry inh = blocks Marburg virus binding to or entry into cells | Marburg virus pseudotyped entry inhibition, cell reporter | Potency, µM (highest dose often 37.8 µM), for inactives: at the top dose activity change, negative = inhibition, usual class: inhibitors | hit rate 1.8% among 300,000 | AID 540276; calls by dose curve; tested in HEK293 cells; note: potency is the fitted concentration of half-maximal effect
HCMV antiviral = blocks human cytomegalovirus replication; hit rate 4.5% among 410,000; activity change, negative = inhibition, % at 57.5 µM; HFF cells, HCMV-luciferase reporter, 72 h; hits give low values; AID 1259415; in the data active = activity change below about -60%; inconclusive = no clear call, values can overlap the other calls; inactive = above about -39%
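Human foreskin fibroblasts infected with luciferase-reporter HCMV at MOI 1 PFU/cell, compounds at two doses. Luciferase measured 72 h post infection; normalized to buffer-only basal and Salinomycin (10uM) controls.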
FMDV inh = antivirals against foot and mouth disease virus | FMDV antiviral cell-based qHTS | hit rate 1.2% among 410,000 | Potency, µM (top dose mostly 57.9 µM), inactives show at the top dose activity change, negative = inhibition, most hits filed as inhibitors; calls by dose curve; tested in HEK293T cells; note: read-out not given here; potency is the fitted concentration of half-maximal effect; nearly all actives have a fitted effect of over 45% in size
Active calls of the source: *; ? = inconclusive; · = no result given; [ ] = another dose, or the depositor's remark. % is set by controls: 0 for no effect and ±100 for the full control effect.

SMILES | LASV entry inh | MARV entry inh | HCMV antiviral | FMDV inh
Cc1ccnc(NC(=O)CS(=O)(=O)Cc2ccccc2)c1 | -7% | 27% | -99* | 34%
COc1ccc(CCNC2=C(Cl)C(=O)N(CCc3ccccc3)C2=O)cc1OC | -26% | ? | -15 | 22µM*
OCCNc1c2ccccc2nc2ccccc12 | -22% | ? | -101* | -15%
CCSc1nnc(NC(=O)COc2ccccc2[N+](=O)[O-])s1 | 18%[46.1 µM] | ? | -87* | ?
CNC(=O)c1ccccc1NC(=O)C1CC(=O)N(c2ccc(OC)cc2)C1 (stereo not given) | 0%[46.1 µM] | 9%[46.1 µM] | -36 | 11%
CCCc1nnc(NC(=O)C2CC(=O)N(CCc3ccc(F)cc3)C2)s1 (stereo not given) | 7%[46.1 µM] | 8%[46.1 µM] | 2 | 6%
COc1ccc2c(c1)c(CC(=O)OCC(=O)N(C)C)c(C)n2C(=O)c1ccc(Cl)cc1 | ? | 25µM* | -18 | 12%
CCOC(=O)c1nnsc1-c1ccc(-c2snnc2C(=O)OCC)cc1 | · | · | 6 | -7%
NC(=O)c1ccsc1NC(=O)c1ccc(S(=O)(=O)N2CCCc3ccccc32)cc1 | ? | ? | -71* | 35µM*
COc1ccc(CN([C@H](CO)CC(C)C)S(=O)(=O)N(Cc2ccccc2)[C@H](CO)CC(C)C)cc1 | · | · | -89* | ?
COc1ccccc1N1CCN(CC(=O)Nc2cccc(F)c2)CC1 | 3% | 0% | -15 | -27%
Cc1ccc(-n2c(Cc3ccccc3)n[nH]c2=S)cc1 | 11% | 16% | -16 | 6%
COc1cccc(NC(=O)Nc2cccnc2)c1 | · | · | -26 | 47%
CC1C(=O)N(Cc2cccc(F)c2)c2ccccc2N1C(=O)c1ccccc1 (stereo not given) | -7% | ? | ? | 18µM*
Cc1ccc2c(c1)C(=O)C(=O)N2CC1COc2ccccc2O1 (stereo not given) | -22%[46.1 µM] | ? | -67* | -8%
CCN(CCO)c1ccc(N=Nc2cc(C)[nH]n2)cc1 | ? | ? | -80* | 13µM*
CCN1CCN(CCCOc2ccccc2-c2ccccc2)CC1 | ? | ? | ? | -10%
CCN1CCN(CC2COc3ccccc3O2)CC1 (stereo not given) | · | · | -64* | -11%
Cc1ccccc1Cn1c(C)c(C(=O)N(C)Cc2ccc(F)cc2)sc1=O | · | · | -60* | -17%
Cc1c(Cl)cccc1NC(=S)NCc1ccccc1 | 7% | 1% | -78* | 56%
Cc1nnc(N2CCC(C(=O)NCCc3ccccc3Cl)CC2)c2nn(-c3ccccc3)c(C)c12 | -13%[46.1 µM] | · | -91* | -16%
NC[C@@H](O)c1ccc(O)c(O)c1 | · | 14µM* | · | 31%
Cc1cccc(Oc2nc3ccccn3c(=O)c2/C=C(\C#N)C(=O)NC2CCS(=O)(=O)C2)c1 (stereo not given) | 0% | -13% | 20 | 0%
COC(=O)c1ccc(NC(=O)c2cccc(N3C(=O)CCC3=O)c2)cc1 | 2% | -16%[46.1 µM] | -5 | -13%
CC(C)NC(=O)c1ccc(-n2c(=S)[nH]c3ccccc3c2=O)cc1 | · | · | -84* | ·
SMILES | LASV entry inh | MARV entry inh | HCMV antiviral | FMDV inh
CCC(C)NC(=O)C1c2ccccc2C(=O)N1Cc1ccc(OC)cc1OC (stereo not given) | -12% | 8% | 32 | 21%
CCCCN(CCCC)CC(O)COc1ccccc1C(=O)Nc1ccccc1 (stereo not given) | ? | ? | -28 | -23%
Cc1ccc(-c2nc(CS(=O)CC(=O)N3CCN(c4cccc(Cl)c4)CC3)c(C)o2)cc1 (stereo not given) | -2%[46.1 µM] | 12%[46.1 µM] | ? | -6%
CC(C)C1CCN(C(=O)C2CCC(=O)N(CCc3ccc(Cl)cc3)C2)CC1 (stereo not given) | -18% | 6% | -64* | ?
CC(C)CCNC(=O)C(C)N(C(=O)c1snc(C(N)=O)c1N)c1cnc2ccccc2c1 (stereo not given) | ? | -29%[46.1 µM] | -12 | 16%
Cc1c(C(=O)Nc2cnccn2)oc2ccccc12 | 29%[14.3 µM] | -2% | 172 | 48%
COc1ccc(CNC(=S)NC2CCCCC2)cc1 | 13%[46.1 µM] | 16%[46.1 µM] | -36 | 3%
Cc1c(/C=N/NC(=O)COc2ccccc2[N+](=O)[O-])c2ccccc2n1C | -4% | -23% | 13 | -15%
Nc1nc(=S)c2[nH]cnc2[nH]1 | · | · | -86* | -10%
COCCN1CCN(C(=O)C2CCC(=O)N(CCc3ccc(Cl)cc3)C2)CC1 (stereo not given) | 7% | 4% | -37 | -23%
CSC(=NS(=O)(=O)c1ccccc1)SC | 12% | 9% | -19 | -30%
